Experimental data taken from PubChem BioAssay.
Inconclusive results are not listed. Active and inactive are the calls of the source. Rule as the data show it, unless noted: active = percent of DMSO control GFP below about 86%; inactive = the rest, inconclusive results apart.

Legend:
[1] = yeast TOR pathway RPL19A-GFP modulators, primary screen, cell-based, S. cerevisiae, multiplex flow cytometry (AID 1862);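 also: lower values mimic rapamycin by blocking the RPL19A rise seen in DMSO cells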; conditions: S. cerevisiae RPL19A-GFP strain, flow cytometry fluorescence, 3 h; at 10 µM; stronger effect = lower value
[2] = modulators of MEP2-GFP levels in yeast, primary screen, S. cerevisiae, multiplex flow cytometry (AID 1867;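 active = GFP response, as percent of the DMSO control, above the screen-wide mean plus 3 SD, about 139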;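 also: median GFP channel fluorescence of barcode-gated MEP2-GFP cells measured by flow cytometry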); conditions: S. cerevisiae MEP2-GFP strain, 3 h, at 10 µM, stronger effect = higher value, 100% means same as DMSO wells
[3] = modulators of CIT2-GFP expression in yeast, primary screen, S. cerevisiae, GFP fusion, multiplex flow cytometry (AID 1870;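 active = percent response above a set limit, the screen-wide mean plus 3 SD, cut at about 130% in these data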;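 also: barcoded CIT2-GFP strain pooled with four other GFP strains with rapamycin as positive control; median GFP fluorescence per well over plate mean of DMSO wells so 100% = DMSO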); conditions: 3 h, at 10 µM, stronger effect = higher value
[4] = modulators of LAP4-GFP expression in yeast, primary screen, S. cerevisiae, multiplex flow cytometry (AID 1873;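 active = GFP signal, as percent of the solvent control, above the screen mean plus 3 SD, about 149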); conditions: 3 h, at 10 µM, stronger effect = higher value
[5] = modulators of AGP1-GFP expression in yeast TOR pathway, primary screen, cell-based, multiplex flow cytometry, S. cerevisiae (AID 1887;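 active = GFP signal above the screen-wide mean plus 3 SD, that is over about 124.5% of the solvent control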;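 also: AGP1-GFP fusion strain of S. cerevisiae within a five-strain barcoded multiplex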); conditions: 3 h, at 10 µM, stronger effect = higher value
[6] = inhibitors of CD8+ T cell-vesicle binding, pilot screen, LFA-1/ICAM-1 modulator project, MLPCN validation set, flow cytometry (AID 2523;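 active = response below a set limit, under 55% cells CD8-positive and vesicle-bound, and CD8 cells' 90th-percentile brightness under 279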;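 as to vesicle binding response: mean PE anti-B7-1 fluorescence of CD8+ cells relative to row control; 100% = QL9-loaded vesicles with DMSO vehicle in the same plate row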); conditions: 2C mouse CD8+ T cells, at 7 µM, stronger effect = lower value; double positive events: measured here: CD8+/vesicle+ event percentage
[7] = target: Integrin beta-1 (Homo sapiens) + Integrin alpha-4 (Homo sapiens) (UniProt P13612+P05556); assay: inhibition of HUTS-21 binding to VLA-4, pilot screen, VLA-4 allosteric modulator project, U937 cells, HUTS-21 mAb, flow cytometry, validation set (AID 2674;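 active = inhibition above 50%, about 3 SD of the validation set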;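 also: antibody binding induced by the VLA-4 ligand LDV present at three times its Kd; 0% = LDV ligand with antibody and no compound and 100% = antibody without LDV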); conditions: HUTS-21 LIBS mAb binding, at 6.7 µM, stronger effect = higher value, binding induced by LDV ligand
[8] = target: Beta-adrenergic receptor kinase 1 (Homo sapiens) (UniProt P25098); assay: GRK2 binders displacing RNA aptamer, biochemical, validation, human GRK2, bead flow cytometry (AID 488806;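 active = aptamer binding inhibition above 30%, about 3 SD of noise from non-fluorescent compounds; inactive = inhibition at or below 30%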); conditions: bead-bound GRK2, FAM-aptamer displacement, at 10 µM, stronger effect = higher value
[9] = target: Beta-2 adrenergic receptor (Homo sapiens) (UniProt P07550); assay: beta2AR agonists driving receptor internalization, pilot screen, cell-based, FAP fluorogen, flow cytometry, validation set (AID 504459;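 active = percent response above 42, roughly 3 SD of non-fluorescent test compounds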;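 also: agonist-driven loss of surface beta2AR via internalization measured by FAP dye flow cytometry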); conditions: Am2.2-beta2AR cells, FAP surface receptor flow cytometry; at 10 µM; stronger effect = higher value
[10] = target: AP-2 complex subunit beta (Homo sapiens) (UniProt P63010); assay: inhibitors of arrestin peptide binding to AP2, pilot screen, biochemical, validation set, GST-AP2 beads, flow cytometry (AID 504541;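 active = inhibition above 54%, about 3 SD of non-fluorescent compounds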;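 also: AP2 carries R879A mutation and is captured from E. coli lysate; bead-bound FITC arrestin peptide fluorescence measuring arrestin peptide binding to AP2; 0% = DMSO wells and 100% = excess unlabeled arrestin peptide control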); conditions: FITC arrestin peptide, at 10 µM, stronger effect = higher value, AP2 beta2 appendage fragment, R879A mutant
[11] = yeast V-ATPase proton transport modulators, S. cerevisiae, pHLuorin, HTS validation (AID 504600; in the data active = response above about 15%;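 also: plate controls were DMSO for no effect and reference compound for full effect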); conditions: S. cerevisiae pHLuorin cytosolic pH, at 10 µM, stronger effect = higher value
[12] = test system: anti-desmoglein-3 scFv antibody binding to human DSG3; assay: inhibitors of anti-DSG3 scFv binding to DSG3, pilot screen, biochemical, validation compound set, bead-based, flow cytometry (AID 588368;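 active = binding below the plate cutoff, the plate median minus 3 SD, with a reading above zero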;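 also: signal is the median channel fluorescence of bead-bound GFP antibody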); conditions: Protein G beads, DSG3-Fc, scFv-GFP binding, at 10 µM, stronger effect = lower value
[13] = inhibitors of fungal efflux pumps CDR1, CDR2, MDR1, pilot screen, validation compound set, multiplex, phenotypic (AID 588506;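 active = efflux inhibition above 0.42, the validation set average plus 4 SD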;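 also: Nile Red retained in cells so higher fluorescence means more efflux inhibition; 0 = negative control wells and 1 = enniatin B 25 µM full block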); conditions: S. cerevisiae pump-expressing triplex, Nile Red efflux flow cytometry; at 10 µM; stronger effect = higher value; the pumps come from Candida albicans
[14] = target: ATP-binding cassette sub-family B member 6 (Homo sapiens) (UniProt Q9NP58); assay: ABCB6 transporter inhibitors, pilot screen, K562-ABCB6 cells, flow cytometry, validation set (AID 588550;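 active = inhibition above the screen-wide mean plus 3 SD, about 51%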;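 also: 0% = DMSO wells and 100% = benzethonium chloride 70 µM positive control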); conditions: K562-ABCB6 porphyrin accumulation, 1 h, at 10 µM, stronger effect = higher value
[15] = promoters of myeloid differentiation in arrested cells, primary screen, cell-based, GFP/MAC1 double positive, flow cytometry, validation set (AID 588685;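 active = differentiation response of at least 50%, scaled between solvent and reference control, from cells with both markers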;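 also: compound exposure lasts four days before antibody staining and flow analysis; 0% = DMSO wells and 100% = 5 µM fulvestrant positive control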); conditions: ER-HoxA9 marrow cells, stronger effect = higher value, normalized: vehicle 0, fulvestrant 100
[16] = superoxide lowering in aged yeast cells, pilot screen, validation compound set (AID 2706;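 active = superoxide response below 65% of plate, a cut near 3 SD across the whole screen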;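 also: yeast exposed to compound for one week at 30 degrees C before staining; 100% = mean of all compound wells on the same plate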); conditions: S. cerevisiae aging, superoxide DHE fluorescence; at 10 µM, stronger effect = lower value

Chain of Integrin beta-1 (Homo sapiens) + Integrin alpha-4 (Homo sapiens) (P05556 whole entry, looked up): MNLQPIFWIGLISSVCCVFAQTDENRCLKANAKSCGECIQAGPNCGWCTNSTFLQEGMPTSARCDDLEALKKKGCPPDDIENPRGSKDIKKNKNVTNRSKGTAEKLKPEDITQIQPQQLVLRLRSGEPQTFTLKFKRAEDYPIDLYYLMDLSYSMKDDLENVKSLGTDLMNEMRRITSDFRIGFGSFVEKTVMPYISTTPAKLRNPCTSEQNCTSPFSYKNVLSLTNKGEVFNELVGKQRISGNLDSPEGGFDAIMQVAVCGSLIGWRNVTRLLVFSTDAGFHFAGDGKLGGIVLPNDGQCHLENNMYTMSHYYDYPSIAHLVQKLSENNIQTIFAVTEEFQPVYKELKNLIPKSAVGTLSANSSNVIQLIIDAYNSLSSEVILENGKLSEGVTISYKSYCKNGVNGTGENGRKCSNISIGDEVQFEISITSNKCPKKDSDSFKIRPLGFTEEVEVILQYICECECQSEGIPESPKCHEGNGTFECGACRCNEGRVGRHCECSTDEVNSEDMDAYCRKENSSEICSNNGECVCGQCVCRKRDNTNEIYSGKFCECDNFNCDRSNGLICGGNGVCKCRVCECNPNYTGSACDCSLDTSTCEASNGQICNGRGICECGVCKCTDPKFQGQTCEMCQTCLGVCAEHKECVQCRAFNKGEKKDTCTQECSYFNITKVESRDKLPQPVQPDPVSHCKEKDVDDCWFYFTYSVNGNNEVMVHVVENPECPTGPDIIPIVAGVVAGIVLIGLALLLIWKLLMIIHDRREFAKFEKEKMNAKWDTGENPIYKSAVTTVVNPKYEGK
Chain of Integrin beta-1 (Homo sapiens) + Integrin alpha-4 (Homo sapiens) (P13612 whole entry, looked up): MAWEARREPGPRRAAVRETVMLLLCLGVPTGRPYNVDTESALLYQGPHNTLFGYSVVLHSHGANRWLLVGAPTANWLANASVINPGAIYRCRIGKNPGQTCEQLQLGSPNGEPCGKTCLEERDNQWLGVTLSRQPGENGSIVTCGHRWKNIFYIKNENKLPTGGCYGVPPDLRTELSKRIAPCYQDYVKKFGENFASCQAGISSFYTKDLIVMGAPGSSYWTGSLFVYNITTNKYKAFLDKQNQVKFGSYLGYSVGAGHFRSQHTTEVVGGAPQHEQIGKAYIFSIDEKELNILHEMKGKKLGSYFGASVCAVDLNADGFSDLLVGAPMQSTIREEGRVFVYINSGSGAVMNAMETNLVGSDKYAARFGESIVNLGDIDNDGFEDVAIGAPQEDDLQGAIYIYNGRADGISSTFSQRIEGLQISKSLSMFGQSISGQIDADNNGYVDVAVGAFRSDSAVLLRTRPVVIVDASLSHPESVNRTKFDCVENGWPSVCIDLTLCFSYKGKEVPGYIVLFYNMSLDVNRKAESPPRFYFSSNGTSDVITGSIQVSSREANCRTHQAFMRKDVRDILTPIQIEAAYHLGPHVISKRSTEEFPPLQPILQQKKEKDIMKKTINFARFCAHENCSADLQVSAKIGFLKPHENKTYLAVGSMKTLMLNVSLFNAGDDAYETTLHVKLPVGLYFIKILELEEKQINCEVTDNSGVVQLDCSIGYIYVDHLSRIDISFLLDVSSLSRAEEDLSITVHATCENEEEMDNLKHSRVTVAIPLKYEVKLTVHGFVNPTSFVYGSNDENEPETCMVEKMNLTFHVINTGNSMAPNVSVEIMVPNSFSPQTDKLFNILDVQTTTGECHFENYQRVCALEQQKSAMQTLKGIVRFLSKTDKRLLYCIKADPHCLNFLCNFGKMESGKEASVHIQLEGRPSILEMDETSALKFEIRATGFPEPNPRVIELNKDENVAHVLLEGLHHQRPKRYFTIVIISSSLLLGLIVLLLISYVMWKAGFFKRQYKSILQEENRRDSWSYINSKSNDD
Chain of ATP-binding cassette sub-family B member 6 (Homo sapiens) (Q9NP58 whole entry, looked up): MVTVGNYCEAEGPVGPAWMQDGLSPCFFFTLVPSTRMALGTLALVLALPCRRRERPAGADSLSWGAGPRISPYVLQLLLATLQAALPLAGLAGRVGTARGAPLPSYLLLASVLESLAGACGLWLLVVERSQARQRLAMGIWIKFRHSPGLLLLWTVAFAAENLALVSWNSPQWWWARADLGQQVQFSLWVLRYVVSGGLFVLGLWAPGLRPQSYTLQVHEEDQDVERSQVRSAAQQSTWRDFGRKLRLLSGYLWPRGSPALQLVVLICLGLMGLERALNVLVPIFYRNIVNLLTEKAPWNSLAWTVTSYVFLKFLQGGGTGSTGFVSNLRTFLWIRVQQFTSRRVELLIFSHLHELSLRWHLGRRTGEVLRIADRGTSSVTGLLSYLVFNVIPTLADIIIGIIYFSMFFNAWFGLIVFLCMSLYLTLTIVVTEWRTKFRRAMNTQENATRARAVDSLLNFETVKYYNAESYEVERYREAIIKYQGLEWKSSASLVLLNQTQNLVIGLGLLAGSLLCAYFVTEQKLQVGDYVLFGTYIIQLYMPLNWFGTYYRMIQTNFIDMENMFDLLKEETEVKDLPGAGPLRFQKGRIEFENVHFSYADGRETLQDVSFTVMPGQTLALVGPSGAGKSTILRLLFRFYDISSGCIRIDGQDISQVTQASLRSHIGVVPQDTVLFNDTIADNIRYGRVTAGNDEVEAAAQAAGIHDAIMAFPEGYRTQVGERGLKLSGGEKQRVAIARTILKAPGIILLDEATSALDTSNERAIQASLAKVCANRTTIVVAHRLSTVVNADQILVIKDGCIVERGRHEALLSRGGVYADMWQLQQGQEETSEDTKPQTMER
Chain of AP-2 complex subunit beta (Homo sapiens) (P63010 whole entry, looked up, the tested form may be a part, one chain of several): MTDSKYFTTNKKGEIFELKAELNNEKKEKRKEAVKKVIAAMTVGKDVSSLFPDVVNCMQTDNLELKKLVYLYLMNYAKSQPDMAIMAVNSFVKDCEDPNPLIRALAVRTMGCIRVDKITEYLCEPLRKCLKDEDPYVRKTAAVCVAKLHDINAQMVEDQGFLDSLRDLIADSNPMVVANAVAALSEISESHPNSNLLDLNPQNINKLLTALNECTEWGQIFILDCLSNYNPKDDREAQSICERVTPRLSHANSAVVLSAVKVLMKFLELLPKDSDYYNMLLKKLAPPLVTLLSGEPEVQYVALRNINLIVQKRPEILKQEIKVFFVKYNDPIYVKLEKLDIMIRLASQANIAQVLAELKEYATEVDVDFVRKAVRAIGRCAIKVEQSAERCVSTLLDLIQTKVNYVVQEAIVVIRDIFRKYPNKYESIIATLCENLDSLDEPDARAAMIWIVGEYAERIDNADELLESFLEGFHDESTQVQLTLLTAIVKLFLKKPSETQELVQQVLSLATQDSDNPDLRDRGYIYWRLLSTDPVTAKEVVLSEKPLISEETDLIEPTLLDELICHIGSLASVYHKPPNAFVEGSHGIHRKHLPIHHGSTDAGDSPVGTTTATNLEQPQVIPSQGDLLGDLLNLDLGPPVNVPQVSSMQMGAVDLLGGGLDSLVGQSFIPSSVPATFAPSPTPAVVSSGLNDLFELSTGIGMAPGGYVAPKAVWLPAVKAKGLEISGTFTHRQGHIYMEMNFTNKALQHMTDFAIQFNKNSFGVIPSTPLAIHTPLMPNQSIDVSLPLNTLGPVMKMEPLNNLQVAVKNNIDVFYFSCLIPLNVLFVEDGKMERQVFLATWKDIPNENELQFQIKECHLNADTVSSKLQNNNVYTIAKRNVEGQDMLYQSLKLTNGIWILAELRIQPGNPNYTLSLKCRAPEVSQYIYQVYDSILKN
Chain of Beta-adrenergic receptor kinase 1 (Homo sapiens) (P25098 whole entry, looked up): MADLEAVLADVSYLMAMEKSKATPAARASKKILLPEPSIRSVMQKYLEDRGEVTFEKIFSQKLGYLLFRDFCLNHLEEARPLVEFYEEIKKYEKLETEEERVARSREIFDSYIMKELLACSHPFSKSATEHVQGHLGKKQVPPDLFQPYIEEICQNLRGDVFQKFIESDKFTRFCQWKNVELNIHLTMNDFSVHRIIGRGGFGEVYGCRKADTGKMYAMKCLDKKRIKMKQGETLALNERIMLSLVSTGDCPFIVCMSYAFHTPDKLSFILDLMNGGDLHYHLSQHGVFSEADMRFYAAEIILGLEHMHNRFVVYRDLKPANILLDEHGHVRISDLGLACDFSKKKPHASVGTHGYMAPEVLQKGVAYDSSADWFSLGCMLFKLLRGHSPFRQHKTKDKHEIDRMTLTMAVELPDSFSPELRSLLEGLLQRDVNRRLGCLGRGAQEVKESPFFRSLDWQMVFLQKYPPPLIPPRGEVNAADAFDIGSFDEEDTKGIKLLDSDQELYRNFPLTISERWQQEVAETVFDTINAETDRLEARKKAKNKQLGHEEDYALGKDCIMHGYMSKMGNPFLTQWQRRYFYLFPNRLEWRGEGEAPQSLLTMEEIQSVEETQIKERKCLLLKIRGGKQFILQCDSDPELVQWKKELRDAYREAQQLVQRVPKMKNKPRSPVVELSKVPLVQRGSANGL
Chain of Beta-2 adrenergic receptor (Homo sapiens) (P07550 whole entry, looked up): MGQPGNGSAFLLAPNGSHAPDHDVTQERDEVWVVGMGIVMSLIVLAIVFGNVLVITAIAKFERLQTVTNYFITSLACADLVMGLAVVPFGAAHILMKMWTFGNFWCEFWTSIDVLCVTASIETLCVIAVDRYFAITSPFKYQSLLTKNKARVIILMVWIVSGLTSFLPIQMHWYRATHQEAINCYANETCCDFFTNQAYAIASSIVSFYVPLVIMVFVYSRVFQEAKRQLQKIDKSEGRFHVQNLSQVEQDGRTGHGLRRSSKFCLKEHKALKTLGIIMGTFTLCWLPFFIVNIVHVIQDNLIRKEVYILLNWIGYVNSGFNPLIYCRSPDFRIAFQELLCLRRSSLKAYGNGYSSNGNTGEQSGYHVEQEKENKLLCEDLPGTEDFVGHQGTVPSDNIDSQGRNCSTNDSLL

| SMILES | percent of DMSO control GFP [1] | GFP response vs DMSO [2] | percent response of DMSO control [3] | GFP response vs DMSO [4] | GFP response, % of DMSO [5] | double positive events [6] | vesicle binding response [6] | inhibition [7] | aptamer binding inhibition [8] | response [9] | inhibition [10] | response [11] | binding (% of control) [12] | efflux inhibition (fraction of control) [13] | inhibition [14] | differentiation response [15] | superoxide response (% of plate) [16] |
| --- | --- | --- | --- | --- | --- | --- | --- | --- | --- | --- | --- | --- | --- | --- | --- | --- | --- |
| CCC1(c2ccccc2)C(=O)NCNC1=O | 102% (inactive) | 94.1% (inactive) | 95.4% (inactive) | 87.4% (inactive) | 92.6% (inactive) | 61.9% | 285% (inactive) | 5.77% (inactive) | 2% (inactive) | 7.83% (inactive) | 13.7% (inactive) | 1.33% (inactive) | 101% (inactive) | 0.77 (active) | -12% (inactive) | 13.9% (inactive) | – |
| O=C(c1ccc(F)cc1)[C@@H]1[C@@H](C(=O)c2ccccc2)[C@@]2(C(=O)Nc3ccccc32)[C@H]2c3ccccc3C=CN12 | 102% (inactive) | 93.8% (inactive) | 106% (inactive) | 102% (inactive) | 102% (inactive) | 43.2% | 172% (inactive) | -183% (inactive) | -3% (inactive) | – | -24.7% (inactive) | 2.83% (inactive) | 100% (inactive) | 0.03 (inactive) | 3% (inactive) | -19.6% (inactive) | 121% (inactive) |
| CCCC(=O)Nc1ccc(OCC(O)CNC(C)C)c(C(C)=O)c1 (stereo not drawn) | 99% (inactive) | 101% (inactive) | 100% (inactive) | 106% (inactive) | 99.2% (inactive) | 59.8% | 2400% (inactive) | -24.6% (inactive) | -5% (inactive) | – | – | -0.74% (inactive) | 200% (inactive) | -0.57 (inactive) | -3% (inactive) | 11.1% (inactive) | 106% (inactive) |
| O=C(CCCN1CCC(O)(c2ccc(Cl)cc2)CC1)c1ccc(F)cc1 | 101% (inactive) | 99.3% (inactive) | 91.9% (inactive) | 86.8% (inactive) | 93.7% (inactive) | 62.6% | 48.6% (inactive) | 9.92% (inactive) | -3% (inactive) | -2.5% (inactive) | 13.3% (inactive) | -1.24% (inactive) | 105% (inactive) | 0.27 (inactive) | 21% (inactive) | 15.9% (inactive) | – |
| Oc1c(Cl)cc(Cl)c(Cl)c1Cc1c(O)c(Cl)cc(Cl)c1Cl | 107% (inactive) | 113% (inactive) | 108% (inactive) | 96.8% (inactive) | 93.1% (inactive) | 51.2% | 24.1% (active) | 7.43% (inactive) | -1% (inactive) | – | – | 0.14% (inactive) | 105% (inactive) | 0.19 (inactive) | 8% (inactive) | 0.82% (inactive) | 79.3% (inactive) |
